The text below walks through data of PubChem BioAssay (Tox21).

Structures are written as SMILES. Values without a mark were called inactive. Inconclusive results are not listed. The source made the active and inactive calls. Unless noted, calls follow the shape of the dose curve; as a rule, active = well fitted curve in the direction sought with a large enough effect in the repeat runs; inconclusive = weak or mixed curves; inactive = no such curve, though single readings can be large; an effect the other way counts as inactive or inconclusive.

Assay [1] in a line: qHTS assay to identify small molecule agonists of the estrogen receptor alpha (ER-alpha) signaling pathway in the presence of an antagonist - cell viability counter screen (AID 1259386).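 Also: series mostly up to about 92 µM; cells exposed to compounds for 22 h at 37 °C before the viability read; nearly all actives have a fitted effect of over 30% in size.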 The gist of the method: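 The test measures whether compounds kill ER-alpha reporter cells (VM7Luc4E2) under antagonist co-treatment (ICI-182,780, 10.0nM). Fluorescence from CellTiter-Fluor is read after a 22hr exposure.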

Assay [2] has as its target Progesterone receptor (Homo sapiens) (UniProt P06401). Put plainly: qHTS assay to identify small molecule agonists of the progesterone receptor (PR) signaling pathway (AID 1346784; calls by dose curve; also: nearly all actives have a fitted effect of over 30% in size). The gist of the method:
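HEK 293T PR-UAS-bla reporter cells, 2% charcoal-stripped FBS; 6 hr settle at 37C/5% CO2, compound (DMSO) 16 hr, LiveBLAzer B/G FRET substrate 2 hr RT, fluorescence intensity read.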

Assay [3] shares this target. Put plainly: qHTS assay to identify small molecule antagonists of the progesterone receptor (PR) signaling pathway (AID 1346795; active = well fitted inhibition curve with a large enough effect in the signal ratio in the repeat runs, not every such curve was filed as active; the % refers to the signal ratio). The gist of the method:
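Beta-lactamase reporter, HEK293T PR-UAS-bla line; 2% charcoal-stripped FBS; 6 hr pre-incubation, 37C/5% CO2. Compound + R5020 1 nM final, 16 hr. LiveBLAzer B/G FRET substrate, 2 hr RT; fluorescence intensity read.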
(Quantitative high-throughput screening tests each substance at several concentrations.)

Assay [4] in a line: qHTS assay to identify small molecule antagonists of the TGF-beta/Smad signaling pathway - cell viability counter screen (AID 1346824). Also: nearly all actives have a fitted effect of over 50% in size. The gist of the method: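 SBE-bla HEK 293T cells, incubated overnight, then compound plus 0.25 ng/mL TGF-beta1 (stock added) for 5 hr at 37 C. Viability was read in the same wells by CellTiter-Glo luminescence after 30 min at room temperature.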

Assay [5] in a line: qHTS assay to identify small molecule agonists of the TGF-beta/Smad signaling pathway - cell viability counter screen (AID 1346829). Also: top concentration of the series differs between compounds; nearly all actives have a fitted effect of over 45% in size. The gist of the method:
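In parallel with the Smad reporter read, viability of HEK 293T cells stably carrying SBE-bla is quantified by ATP luminescence following 5 hr compound treatment.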

Assay [6] can be described thus: qHTS assay to identify small molecule agonists of the TGF-beta/Smad signaling pathway (AID 1346859; active = well fitted activation curve with a large enough effect in the signal ratio in the repeat runs, not every such curve was filed as active; the % refers to the signal ratio; also: series mostly up to about 77 µM). The gist of the method:
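Read-out: fluorescence at 460 and 530 nm (405 nm excitation) after a 2 hr room-temperature incubation with beta-lactamase FRET substrate. SBE-bla HEK 293T cells had been treated with test compounds for 5 hr at 37 C.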

In assay [7] the target is Thyrotropin-releasing hormone receptor (Homo sapiens) (UniProt P34981). Put plainly: qHTS assay to identify small molecule antagonists of the thyrotropin-releasing hormone receptor (TRHR) signaling pathway (AID 1346877; active = well fitted inhibition curve with a large enough effect in the repeat runs, not every such curve was filed as active; also: series mostly up to about 51 µM). The gist of the method:
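Overnight-plated (18 h, 37 °C) HEK293 cells expressing TRHR were dye-loaded 2 h, treated with compound, then stimulated with TRH at 1 nM final. Fluorescence intensity was captured every second for 3 min.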

Assay [8] shares this target. Put plainly: qHTS assay to identify small molecule agonists of the thyrotropin-releasing hormone receptor (TRHR) signaling pathway (AID 1346891; calls by dose curve;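 also: HEK293 cells expressing TRHR with calcium dye readout; series mostly up to about 58 µM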). The gist of the method:
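HEK293/TRHR cells, 1500 per well, 18 h 37 °C; Ca dye 2 h 37 °C; pin-tool compound addition (agonist mode); kinetic fluorescence 3 min, 1 s reads; 15 concentrations, triplicate.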

Assay [9] in a line: Human pregnane X receptor (PXR) small molecule agonists, qHTS cell viability counter screen (AID 1346977). Also: nearly all actives have a fitted effect of over 50% in size. The gist of the method: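 Fluorescence read-out (CellTiter-Fluor) of viability in PXR-Luc HepG2 cells, multiplexed with the luciferase agonist read. Compounds in DMSO added after 5hr plating; 24hr total exposure at 37C, 5% CO2.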
A short description of assay [10]: Caspase-3/7 induction in HepG2 cells by small molecules, qHTS assay (AID 1346978). Also: nearly all actives have a fitted effect of over 15% in size. The gist of the method: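 Wild-type HepG2 cells, 2,000/well, settled 5 hr at 37 C and 5% CO2, then compound-treated for 17 hr; caspase-3/7 activity read by luminescent Caspase-Glo 3/7 after 30 min at room temperature.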
A short description of assay [11]: Caspase-3/7 induction in CHO-K1 cells by small molecules, qHTS cell viability counter screen (AID 1346979). Also: nearly all actives have a fitted effect of over 35% in size. The gist of the method: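 CHO-K1 wt, 1,500 cells/well; 5hr pre-incubation 37C/5% CO2; compound pin transfer (DMSO); 16hr exposure; CellTiter-Fluor added, 1hr, fluorescence read.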
Assay [12] in a line: Caspase-3/7 induction in CHO-K1 cells by small molecules, qHTS assay (AID 1346980). Also: nearly all actives have a fitted effect of over 15% in size. The gist of the method:
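Wild-type CHO-K1 cells exposed to compounds for 17hr at 37 C, 5% CO2. Caspase-3/7 activity then measured by Caspase-Glo 3/7 luminescence after 30min at room temperature.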

Assay [13] can be described thus: Caspase-3/7 induction in HepG2 cells by small molecules, qHTS cell viability counter screen (AID 1346981). Also: series mostly up to about 92 µM; nearly all actives have a fitted effect of over 30% in size. The gist of the method: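 Treatment of HepG2 cells with DMSO-delivered compounds ran 16 hr at 37 C following a 5-hr pre-incubation of 2,000 cells/well. CellTiter-Fluor fluorescence, read after 1 hr, served as the viability measure in a qHTS format.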
Assay [14] deals with Nuclear receptor subfamily 1 group I member 2 (Homo sapiens) (UniProt O75469). Put plainly: Human pregnane X receptor (PXR) small molecule agonists, qHTS assay (AID 1346982). Also: nearly all actives have a fitted effect of over 35% in size. Also: potency is read from the fitted curve at half-maximal effect. The gist of the method:
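Stable HepG2 line reporting PXR-mediated CYP3A4 expression via luciferase. Treatment: 24 hr with compounds in DMSO at 37 C. Detection: ONE-Glo luminescence.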

The target of assay [15] is Nuclear receptor subfamily 1 group I member 2 (Rattus norvegicus) (UniProt Q9R1A7). Put plainly: Rat pregnane X receptor (rPXR) activation by small molecules, qHTS assay (AID 1346983). Also: nearly all actives have a fitted effect of over 20% in size. Conditions: rPXR luciferase reporter cells, One-Glo luminescence, 24 h; max activation: active compounds read high. The gist of the method:
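Cell-based rPXR activation assay: rPXR cells, 2,000 per well, rested 5hr at 37 C, then exposed to compounds in DMSO for 24 hr at 37 C. Luciferase activity read by One-Glo luminescence after 30 min at room temperature.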

The target of assay [16] is Nuclear receptor subfamily 1 group I member 2 (Homo sapiens) (UniProt O75469). Nature of the assay: CYP3A4 induction through human pregnane X receptor (PXR) by small molecules, qHTS assay (AID 1346984). Also: nearly all actives have a fitted effect of over 40% in size. The gist of the method:
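After 24 h at 37C with compound, DPX-2 cells (HepG2, co-transfected PXR response element and CYP3A4 promoter-luciferase) got 3uM final P450-Glo Luciferin-IPA for 3 h; One-Glo luminescence followed.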

Assay [17] is described as follows: qHTS assay to identify small molecule antagonists of the progesterone receptor (PR) signaling pathway - cell viability counter screen (AID 1346798). Also: series mostly up to about 92 µM; nearly all actives have a fitted effect of over 50% in size. The gist of the method: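 Luminescence readout (CellTiter-Glo, 30 min, RT) of viability in PR-UAS-bla HEK293T cells exposed to compound and R5020 agonist for 16 hr at 37C, 5% CO2; run in the same wells as the beta-lactamase reporter read.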

The nature of assay [18]: qHTS assay to identify small molecule agonists of the progesterone receptor (PR) signaling pathway - cell viability counter screen (AID 1346799; calls by dose curve; also: nearly all actives have a fitted effect of over 45% in size). The gist of the method: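 HEK293T PR-UAS-bla, 3,000 cells/well, 2% charcoal-stripped FBS; 6 h settle, compound 16 h at 37C/5% CO2; LiveBLAzer 2 h RT, then CellTiter-Glo 30 min RT, luminescence read.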
% is scaled to controls: 0 for no effect and ±100 for the full control effect.

Chain of Thyrotropin-releasing hormone receptor (Homo sapiens) (P34981 whole entry, looked up): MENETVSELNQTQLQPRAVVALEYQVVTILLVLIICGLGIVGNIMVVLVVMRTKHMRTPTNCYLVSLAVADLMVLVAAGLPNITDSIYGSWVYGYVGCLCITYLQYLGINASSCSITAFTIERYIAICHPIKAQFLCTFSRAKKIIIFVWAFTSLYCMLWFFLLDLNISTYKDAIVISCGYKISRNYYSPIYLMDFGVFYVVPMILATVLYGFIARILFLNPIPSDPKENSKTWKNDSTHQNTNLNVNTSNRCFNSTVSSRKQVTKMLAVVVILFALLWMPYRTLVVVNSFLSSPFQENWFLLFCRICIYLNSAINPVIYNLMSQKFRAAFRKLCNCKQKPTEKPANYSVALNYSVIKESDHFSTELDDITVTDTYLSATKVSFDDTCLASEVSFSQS
Chain of Progesterone receptor (Homo sapiens) (P06401 whole entry, looked up): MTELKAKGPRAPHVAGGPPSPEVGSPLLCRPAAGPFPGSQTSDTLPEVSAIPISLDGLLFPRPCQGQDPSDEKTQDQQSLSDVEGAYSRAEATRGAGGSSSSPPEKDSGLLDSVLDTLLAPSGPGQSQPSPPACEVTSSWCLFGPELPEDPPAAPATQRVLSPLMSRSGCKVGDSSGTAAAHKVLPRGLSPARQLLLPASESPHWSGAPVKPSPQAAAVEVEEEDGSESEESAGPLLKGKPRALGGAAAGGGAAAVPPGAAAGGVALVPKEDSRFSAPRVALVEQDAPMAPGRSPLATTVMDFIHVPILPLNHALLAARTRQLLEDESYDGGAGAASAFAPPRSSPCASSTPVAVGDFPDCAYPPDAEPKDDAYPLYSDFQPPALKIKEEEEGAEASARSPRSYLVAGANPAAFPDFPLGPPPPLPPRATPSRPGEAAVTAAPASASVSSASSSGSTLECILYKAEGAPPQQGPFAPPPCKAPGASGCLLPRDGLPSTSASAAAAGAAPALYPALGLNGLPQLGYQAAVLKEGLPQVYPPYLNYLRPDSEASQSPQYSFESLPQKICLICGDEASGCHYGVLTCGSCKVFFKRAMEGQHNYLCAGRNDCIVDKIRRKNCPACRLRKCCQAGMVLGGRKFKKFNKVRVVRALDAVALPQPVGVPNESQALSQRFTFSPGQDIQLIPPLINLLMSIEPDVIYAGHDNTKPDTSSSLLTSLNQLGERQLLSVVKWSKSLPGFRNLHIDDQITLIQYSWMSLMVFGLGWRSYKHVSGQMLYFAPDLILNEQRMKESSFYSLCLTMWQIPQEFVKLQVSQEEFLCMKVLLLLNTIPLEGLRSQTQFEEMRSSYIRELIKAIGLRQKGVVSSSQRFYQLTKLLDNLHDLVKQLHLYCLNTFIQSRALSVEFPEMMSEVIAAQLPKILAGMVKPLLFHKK
Chain of Nuclear receptor subfamily 1 group I member 2 (Homo sapiens) (O75469 whole entry, looked up): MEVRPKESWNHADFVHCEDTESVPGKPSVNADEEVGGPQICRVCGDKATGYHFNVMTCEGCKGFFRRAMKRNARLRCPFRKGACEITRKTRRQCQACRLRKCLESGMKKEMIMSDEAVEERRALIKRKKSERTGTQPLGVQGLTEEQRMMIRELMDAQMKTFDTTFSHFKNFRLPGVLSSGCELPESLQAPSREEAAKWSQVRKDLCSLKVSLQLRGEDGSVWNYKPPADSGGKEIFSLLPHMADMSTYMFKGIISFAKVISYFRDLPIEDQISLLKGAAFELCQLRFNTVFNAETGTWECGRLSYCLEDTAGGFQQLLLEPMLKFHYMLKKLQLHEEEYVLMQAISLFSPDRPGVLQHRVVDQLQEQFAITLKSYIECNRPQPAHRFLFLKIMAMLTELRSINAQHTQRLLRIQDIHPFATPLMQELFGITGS
Chain of Nuclear receptor subfamily 1 group I member 2 (Rattus norvegicus) (Q9R1A7 whole entry, looked up): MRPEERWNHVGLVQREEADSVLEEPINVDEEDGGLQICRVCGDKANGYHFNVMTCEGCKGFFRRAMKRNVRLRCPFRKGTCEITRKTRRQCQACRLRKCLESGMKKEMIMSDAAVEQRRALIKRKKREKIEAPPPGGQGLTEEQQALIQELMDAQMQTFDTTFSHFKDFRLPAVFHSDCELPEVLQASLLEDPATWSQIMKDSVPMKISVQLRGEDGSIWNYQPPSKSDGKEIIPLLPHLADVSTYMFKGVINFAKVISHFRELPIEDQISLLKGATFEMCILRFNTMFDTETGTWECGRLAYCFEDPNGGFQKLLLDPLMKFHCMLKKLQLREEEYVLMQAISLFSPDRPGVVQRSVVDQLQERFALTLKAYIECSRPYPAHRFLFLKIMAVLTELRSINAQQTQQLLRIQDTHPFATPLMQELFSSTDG

Consider `C[C@H]1O[C@@H](n2cc(F)c(=O)[nH]c2=O)[C@H](O)[C@@H]1O`, for which the result in assay [1], in assay [4], in assay [5], in [6], in assay [7] and in assay [8] was inactive. The result in assay [10], in assay [12] and in assay [13] was inactive. The Potency result in assay [2], in assay [3], in [9], in assay [11], in assay [14] and in assay [16] was “inactive” in each case. The max activation in assay [15] was -1.26%.
In the case of `Nc1cc(N)cc(C(=O)O)c1`, the result in [1], in assay [4], in [5], in assay [6], in assay [10] and in [12] was inactive. In addition, in assay [13], the result was inactive. Also, the Potency result in [2], in assay [17], in [18], in [9] and in [11] was “inactive” each time. In addition, the Potency in [14] is 34.4 µM (active).
Turning to `OC/C=C/c1ccccc1`, the outcome in [1], in [5], in assay [6], in [10], in [12] and in assay [13] was inactive. Besides, the Potency entry in assay [2], in [3], in assay [17], in assay [9], in [11] and in assay [14] was “inactive” each time. Moreover, the Potency result in assay [16] is “inactive”. The max activation in assay [15] is -5.54%.
Take `CC(C)(C)N(CCO)CCO`: the result in assay [1], in [4], in [5], in assay [6], in assay [7] and in assay [8] was inactive. The outcome in assay [10], in assay [12] and in assay [13] was inactive. Also, the Potency entry in [2], in [17], in assay [18], in assay [9] and in assay [11] was “inactive” in each case. Further, the Potency in assay [14] was 63.1 µM (active).
On to `CC(=O)OC(C)(C)C`, for which the outcome in [1], in assay [4], in [5], in assay [6], in assay [7] and in assay [8] was inactive. The call in assay [10], in assay [12] and in assay [13] was inactive. The Potency result in assay [2], in assay [3], in assay [17], in assay [9], in assay [11] and in [14] was “inactive” each time.
In the case of `COc1ccc2cc(C=O)ccc2c1`, the result in assay [1], in [4], in assay [5], in assay [6], in assay [7] and in assay [8] was inactive. In addition, the result in assay [10], in assay [12] and in [13] was inactive. The Potency entry in [2], in [17], in assay [18], in assay [9], in assay [11] and in assay [14] was “inactive” each time.
As to `CCCC(C)CO` (stereo not given), the result in assay [1], in [5], in [6], in [10], in assay [12] and in [13] was inactive. Also, the Potency result in [2], in assay [3], in assay [17], in assay [18], in assay [9] and in assay [11] was “inactive” in each case. In addition, the Potency result in assay [14] was “inactive”.
Consider `COC(=O)C1=C(C)NC(C)=C(C(=O)OCC(C)=O)C1c1ccccc1[N+](=O)[O-]` (stereo not given), for which the result in assay [1], in assay [4], in assay [5], in [6], in assay [7] and in [8] was inactive. In addition, the outcome in [10], in assay [12] and in assay [13] was inactive. For the same molecule, the Potency entry in assay [2], in assay [3], in [17], in [9] and in assay [11] was “inactive” throughout.
